# Results as given in PubChem BioAssay (NCATS).
# Inconclusive results are not listed. Entries that show only a call come without a potency. Activity calls are given as the source filed them. Unless noted, calls come from the whole dose curve; as a rule, active = well fitted curve in the direction sought with a large enough effect; inconclusive = small, poorly fitted or top-dose-only effect, or another doubt; inactive = no such curve, though single readings can be large; an effect the other way counts as inactive or inconclusive. *1 amine or outer side, *2 acyl side, *3 side chain or, on linkers, in order; H or OH if unused. Where a SMILES comes first, the peptide text is derived from it. [ ]: non-standard residue; d: D form. Ala(indol-2-yl) = N[C@@H](Cc1cc2ccccc2[nH]1)C(=O)O; X7 = O=C([C@@H](CC(O)CCl)O[*:1])[*:2]; aIle = CC[C@@H](C)[C@H](N)C(=O)O; NMeV = CN[C@H](C(=O)O)C(C)C; NMeA = CN[C@@H](C)C(=O)O; Aib = CC(C)(N)C(=O)O; βAla = NCCC(=O)O
# Assays:
# [1] = Primary qHTS for inhibitors of nuclear receptor binding SET domain protein 2 (NSD2) in an RCH-ACV wild type WT cells (2C) (AID 1645877); note: nearly all actives have a fitted effect of over 70% in size; note: potency is the fitted concentration of half-maximal effect
# [2] = Primary redox qHTS assay for identification of artifact compounds. (AID 1845223)
# How it was run: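 Redox-cycling detection via DTT (250 uM final) oxidation coupled to Amplex Red (25 uM)/HRP (250 mU/mL) in HBSS. 15 min preincubation plus 30 min after DTT, room temperature. Ex/Em 525/598 nm; 4-parameter Hill fit against DMSO and 10 uM DA3003.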
# CAOV3 = experiment: Primary qHTS to identify gynecologic anti-cancer compounds using libraries of approved drugs and bioactive compounds (AID 1345084); conditions: Gynecologic cancer cell panel viability, ATPlite luminescence, 48 h; series mostly up to 57.5 µM; note: nearly all actives have a fitted effect of over 55% in size; note: potency is the fitted concentration of half-maximal effect
# How it was run: (§1)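 Cell viability after 48 h drug treatment, ATPlite luminescence readout; five doses.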
# JEG-3 = experiment: as above; conditions: Gynecologic cancer cell panel viability, ATPlite luminescence, 48 h; series mostly up to 57.5 µM
# How it was run: as §1
# [3] = P-glycoprotein substrates identified in KB-8-5-11 adenocarcinoma cell line, qHTS therapeutic library screen (AID 1346987); note: nearly all actives have a fitted effect of over 65% in size; note: potency is the fitted concentration of half-maximal effect
# How it was run: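 Compounds are pinned in dose-response onto KB-8-5-11 cells (500 cells/well, colchicine-free medium) and left 72 h at 37 degree C. CellTiter-Glo luminescence then yields AC50 values.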
# [4] = test system: Zika virus NS2B-NS3 protease (unlinked complex); experiment: Primary screen GU Rhodamine qHTS for Zika virus inhibitors: Unlinked NS2B-NS3 protease assay (AID 1347159); note: nearly all actives have a fitted effect of over 60% in size
# How it was run: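 Enzyme 25 nM in Tris-HCl pH 8.0 + 0.01% Tween 20; compounds up to 114 microM, 15 min RT dark; + Rhod110 substrate 1.5 microM; read t0 and 15 min; delta fluorescence → % inhibition → 4-parameter Hill fit.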
# [5] = molecular target: Cytochrome P450 2D6 (Homo sapiens) (UniProt P10635); experiment: Cytochrome P450 family 2 subfamily D member 6 (CYP2D6) small molecule antagonists: luciferase biochemical (cell-free) qHTS assay (AID 1645840; active = well fitted curve in the direction sought with a large enough effect in the repeat runs; an effect the other way counts as inactive or inconclusive; note: nearly all actives have a fitted effect of over 55% in size; note: potency is the fitted concentration of half-maximal effect)
# How it was run: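 P450-Glo CYP2D6 system: proluciferin substrate converted by enzyme to luciferin, read by luminescence proportional to activity. Enzyme-substrate mix with compound 10 min at room temperature, then NADPH regeneration 1 h before detection reagent.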
# NIH3T3 = experiment: Cytotoxic Profiling of Annotated Libraries Using Quantitative High-Throughput Screening (AID 1296008); conditions: Five cell lines viability, CellTiter-Glo ATP luminescence, 48-72 h; max response: stronger effect = lower value; note: nearly all actives have a fitted effect of over 60% in size; note: potency is the fitted concentration of half-maximal effect
# How it was run: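 Cells exposed to compounds for 48 or 72 hr at 37 degrees Celsius. Viability read as ATP-coupled luminescence with CellTiter-Glo after 10 min at room temperature.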
# HeLa = experiment: Primary qHTS to identify gynecologic anti-cancer compounds using libraries of approved drugs and bioactive compounds (AID 1345084); conditions: Gynecologic cancer cell panel viability, ATPlite luminescence, 48 h; series mostly up to 57.5 µM; note: nearly all actives have a fitted effect of over 55% in size; note: potency is the fitted concentration of half-maximal effect
# How it was run: as §1
# SKOV3 = experiment: as above; conditions: Gynecologic cancer cell panel viability, ATPlite luminescence, 48 h; series mostly up to 57.5 µM
# How it was run: as §1
# [6] = molecular target: Cytochrome P450 2C9 (Homo sapiens) (UniProt P11712); experiment: Cytochrome P450 family 2 subfamily C member 9 (CYP2C9) small molecule antagonists: luciferase biochemical (cell-free) qHTS assay (AID 1645842; active = well fitted curve in the direction sought with a large enough effect in the repeat runs; an effect the other way counts as inactive or inconclusive; note: nearly all actives have a fitted effect of over 55% in size; note: potency is the fitted concentration of half-maximal effect)
# How it was run: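 P450-Glo CYP2C9 system: proluciferin substrate with enzyme in mix containing 0.4% BSA, 10 min at room temperature, then NADPH regeneration solution added and incubated 1 h at 37C. Detection reagent stopped reaction; luminescence read after 20 min as RLU.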
# [7] = P-glycoprotein substrates identified in KB-3-1 adenocarcinoma cell line, qHTS therapeutic library screen (AID 1346986); note: nearly all actives have a fitted effect of over 60% in size
# How it was run: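 In 1536-well format, 500 cells/well received pinned compound titrations and were incubated 72 h, 5% CO2. Viability was read by CellTiter-Glo; cytotoxic if AC50 < 10 uM and efficacy >50%.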
# [8] = qHTS drug screen for cell cycle checkpoint inhibitors in PARPi-resistant BRCA-mutant ovarian cancer cell lines. (AID 1963452; calls by dose curve); conditions: PEO1/OlaR viability, CellTiter-Glo luminescence, 96 h, stronger effect = lower value
# How it was run: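 PEO1, PEO4 and PEO1/OlaR ovarian cancer cells, 600 per well, exposed 96 h at 37C to a dilution series. Viability read by CellTiter-Glo luminescence, normalized to DMSO and empty wells; activity summarized as Z-AUC.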
# [9] = molecular target: Catechol O-methyltransferase (Homo sapiens) (UniProt P21964); experiment: Confirmatory Screen for Target Class Profiling of Small Molecule Inhibitors of Methyltransferases (AID 1745852; calls by dose curve); conditions: MTase-Glo luminescence, SAH detection, recombinant enzyme; measured here: COMT max response; stronger effect = lower value
# [10] = molecular target: Guanidinoacetate N-methyltransferase (Homo sapiens) (UniProt Q14353); experiment: as above; conditions: activity change, negative = inhibition: at 57.3 µM (top of the series) unless noted
# [11] = molecular target: Nicotinamide N-methyltransferase (Homo sapiens) (UniProt P40261); experiment: as above; conditions: MTase-Glo luminescence, SAH detection, recombinant enzyme; measured here: NNMT max response; stronger effect = lower value
# [12] = molecular target: Phenylethanolamine N-methyltransferase (Homo sapiens) (UniProt P11086); experiment: as above; conditions: MTase-Glo luminescence, SAH detection, recombinant enzyme; measured here: PNMT max response; stronger effect = lower value
# Chain of Phenylethanolamine N-methyltransferase (Homo sapiens) (P11086 whole entry, looked up): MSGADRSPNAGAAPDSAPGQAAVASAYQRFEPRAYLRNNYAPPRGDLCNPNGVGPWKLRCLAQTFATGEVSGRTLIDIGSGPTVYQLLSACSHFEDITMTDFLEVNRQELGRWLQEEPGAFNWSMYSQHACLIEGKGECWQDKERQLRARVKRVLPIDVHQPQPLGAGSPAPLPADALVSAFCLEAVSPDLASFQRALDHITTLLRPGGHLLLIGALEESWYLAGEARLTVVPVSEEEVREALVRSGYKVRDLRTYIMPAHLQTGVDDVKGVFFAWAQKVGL
# Chain of Cytochrome P450 2D6 (Homo sapiens) (P10635 whole entry, looked up): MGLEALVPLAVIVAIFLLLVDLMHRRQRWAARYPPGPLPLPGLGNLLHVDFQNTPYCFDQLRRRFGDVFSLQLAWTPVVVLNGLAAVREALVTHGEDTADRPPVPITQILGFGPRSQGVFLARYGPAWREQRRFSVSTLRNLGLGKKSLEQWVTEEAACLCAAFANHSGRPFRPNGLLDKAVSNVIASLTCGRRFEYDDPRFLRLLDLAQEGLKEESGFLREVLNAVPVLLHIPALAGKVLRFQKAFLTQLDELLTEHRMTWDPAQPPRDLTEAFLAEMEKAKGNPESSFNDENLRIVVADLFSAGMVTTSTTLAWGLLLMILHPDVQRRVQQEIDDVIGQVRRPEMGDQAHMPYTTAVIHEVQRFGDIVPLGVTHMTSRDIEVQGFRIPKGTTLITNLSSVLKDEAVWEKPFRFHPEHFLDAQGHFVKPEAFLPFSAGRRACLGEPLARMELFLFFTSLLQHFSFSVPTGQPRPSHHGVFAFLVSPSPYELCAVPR
# Chain of Cytochrome P450 2C9 (Homo sapiens) (P11712 whole entry, looked up): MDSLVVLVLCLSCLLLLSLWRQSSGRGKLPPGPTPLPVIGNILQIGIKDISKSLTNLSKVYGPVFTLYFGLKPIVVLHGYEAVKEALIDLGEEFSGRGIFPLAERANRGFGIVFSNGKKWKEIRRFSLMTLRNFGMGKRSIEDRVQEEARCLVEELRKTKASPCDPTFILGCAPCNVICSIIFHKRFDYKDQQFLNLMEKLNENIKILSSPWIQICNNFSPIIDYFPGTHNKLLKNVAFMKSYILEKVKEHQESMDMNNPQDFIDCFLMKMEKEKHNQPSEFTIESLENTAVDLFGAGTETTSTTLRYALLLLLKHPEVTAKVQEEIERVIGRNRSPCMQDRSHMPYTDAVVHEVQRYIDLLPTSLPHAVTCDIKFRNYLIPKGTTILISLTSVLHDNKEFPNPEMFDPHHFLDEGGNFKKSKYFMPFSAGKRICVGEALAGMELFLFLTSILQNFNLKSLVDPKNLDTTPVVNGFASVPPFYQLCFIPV
# Chain of Nicotinamide N-methyltransferase (Homo sapiens) (P40261 whole entry, looked up): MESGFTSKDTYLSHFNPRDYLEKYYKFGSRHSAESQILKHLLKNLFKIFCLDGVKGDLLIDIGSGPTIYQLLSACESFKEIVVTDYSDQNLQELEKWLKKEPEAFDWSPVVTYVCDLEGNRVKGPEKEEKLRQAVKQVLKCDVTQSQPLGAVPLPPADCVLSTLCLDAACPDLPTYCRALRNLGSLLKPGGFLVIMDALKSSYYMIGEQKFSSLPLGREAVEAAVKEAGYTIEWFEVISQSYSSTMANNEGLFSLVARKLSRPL
# Chain of Catechol O-methyltransferase (Homo sapiens) (P21964 whole entry, looked up): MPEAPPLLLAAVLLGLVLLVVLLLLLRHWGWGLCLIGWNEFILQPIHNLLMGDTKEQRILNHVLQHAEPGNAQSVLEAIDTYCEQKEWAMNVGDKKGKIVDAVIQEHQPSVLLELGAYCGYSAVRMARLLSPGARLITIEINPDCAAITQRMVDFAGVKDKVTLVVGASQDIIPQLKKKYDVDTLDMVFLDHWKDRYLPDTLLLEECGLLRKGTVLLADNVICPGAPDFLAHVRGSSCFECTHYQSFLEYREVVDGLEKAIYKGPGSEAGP
structure (smiles),measurement,setting,value
C[C@H](CCC(=O)O)C[C@H](C)C[C@H](C)C(=O)/C=C(\O)[C@H](C)C[C@H](C)C/C=C/[C@@H](C)[C@@H](O)[C@@H](C)[C@@H](O)C[C@@H]1CC[C@@](C)([C@H]2CC[C@@](C)([C@@H](C)O)O2)O1,Potency,[1],4.47 µM (active)
same,Potency,[2],inactive
same,Potency,CAOV3,inactive
same,Potency,JEG-3,inactive
C=C1[C@@H](C)C2[C@H](Cc3ccccc3)NC(=O)[C@@]23C(/C=C/C[C@H](C)C[C@@](C)(O)/C=C/[C@@H]3OC(C)=O)[C@@H]1O (stereo partly drawn),Potency,[3],2.91 µM (active)
same,Potency,[4],inactive
same,Potency,[1],0.205 µM (active)
same,Potency,[2],inactive
same,Potency,CAOV3,inactive
CN1C[C@@H]2CN(c3ccc(-c4ccccc4)nn3)C[C@@H]2C1,Potency,[3],inactive
same,Potency,[4],inactive
same,Potency,[5],inactive
same,Potency,[2],inactive
same,outcome,NIH3T3,inactive
same,Potency,CAOV3,inactive
same,Potency,HeLa,inactive
same,Potency,JEG-3,inactive
same,Potency,SKOV3,inactive
O=C(CC1NCCC[C@H]1O)Cn1cnc2cc(Br)c(Cl)cc2c1=O (stereo partly drawn),Potency,[3],inactive
same,Potency,[5],inactive
same,Potency,[6],inactive
same,max response,NIH3T3,-4.52% (inactive)
C[C@@H]1C[C@@H](O)[C@]2(O)O[C@@H]3C[C@@]4(C=O)C(CC[C@@H]5C4CC[C@]4(C)[C@@H](C6=CC(=O)OC6)CC[C@]54O)C[C@H]3O[C@@H]2O1 (stereo partly drawn),Potency,[4],inactive
same,Potency,[1],0.0796 µM (active)
same,Potency,[2],inactive
same,Potency,JEG-3,inactive
CC[C@@H](C)[C@@H]1NC(=O)[C@@H]2CCCN2C(=O)[C@@H](CC(O)CCl)OC(=O)CCNC(=O)[C@H](C)N(C)C(=O)[C@H](C(C)C)N(C)C1=O (stereo partly drawn) (cyclo([NMeA][βAla][X7]P[aIle][NMeV])),Potency,[4],inactive
same,Potency,[1],0.483 µM (active)
same,Potency,[2],inactive
same,Potency,NIH3T3,2.43 µM (active)
same,Potency,CAOV3,3.16 µM (active)
same,Potency,JEG-3,inactive
CC(C)(NC(=O)[C@@H](N)Cc1ccc(O)cc1)C(=O)N[C@@H](Cc1cc2ccccc2[nH]1)C(=O)N[C@@H](Cc1ccccc1)C(=O)O (H-Y[Aib][Ala(indol-2-yl)]F-OH),outcome,[7],inactive [at 9.29 µM]
same,"activity change, negative = cytotoxicity",[3],5.29% [at 9.29 µM] (inactive)
same,"activity change, negative = cell killing",[1],-2.68% [at 9.23 µM] (inactive)
same,redox activity (% of DA3003),[2],9.88% [at 11.5 µM] (inactive)
same,"activity change, negative = cytotoxicity",CAOV3,2.52% [at 11.6 µM] (inactive)
same,"activity change, negative = cytotoxicity",HeLa,14.3% [at 11.6 µM] (inactive)
same,"activity change, negative = cytotoxicity",JEG-3,-21.6% [at 11.6 µM] (inactive)
same,"activity change, negative = cytotoxicity",SKOV3,-8.69% [at 11.6 µM] (inactive)
OCc1nnc2n1-c1ccc(Cl)cc1C(c1ccccc1Cl)=NC2,Potency,[3],inactive
same,Potency,[4],inactive
same,Potency,[1],inactive
same,Potency,[2],inactive
same,Potency,CAOV3,inactive
same,Potency,HeLa,inactive
same,Potency,JEG-3,inactive
same,Potency,SKOV3,inactive
COc1cc2c(c(OC)c1OC)-c1ccc(SC)c(=O)cc1[C@@H](NC(C)=O)CC2,Potency,[3],0.231 µM (active)
COC1C(O)C(C)OC(OC2C(CO)O[C@@H](O[C@@H]3CC4CCC5C(CC[C@]6(C)[C@@H](C7=CC(=O)OC7)CC[C@]56O)[C@@]4(C)[C@H](OC(C)=O)C3)C(O)C2O)C1O (stereo partly drawn),Potency,[3],2.73 µM (active)
same,Potency,[4],inactive
same,Potency,[1],2.42 µM (active)
same,outcome,NIH3T3,inactive
same,Potency,HeLa,10 µM (active)
CN1CCN(c2nc3ccccc3nc2Cl)CC1,Potency,[7],inactive
same,Potency,[3],inactive
same,Potency,[1],inactive
same,Potency,[2],inactive
same,outcome,NIH3T3,inactive
same,Potency,CAOV3,inactive
same,Potency,HeLa,inactive
same,Potency,JEG-3,inactive
CCc1nn(C)c(C(=O)NCc2ccc(Oc3ccc(C)cc3)cc2)c1Cl,Potency,[3],25.9 µM (active)
same,Potency,[6],5.35 µM (active)
same,Potency,[2],inactive
same,Potency,CAOV3,inactive
same,Potency,HeLa,inactive
same,Potency,JEG-3,inactive
CN[C@@H]1C[C@H]2O[C@@](C)([C@@H]1OC)n1c3ccccc3c3c4c(c5c6ccccc6n2c5c31)C(=O)NC4,Potency,[3],0.058 µM (active)
same,Potency,[1],0.059 µM (active)
same,Potency,[2],inactive
same,Z-AUC,[8],-2.43 (inactive)
same,Z-AUC,[8]; measured here: PEO1 parental Z-AUC,-2.26
same,Z-AUC,[8]; measured here: PEO4 Z-AUC,-2.16
same,Potency,HeLa,0.282 µM (active)
same,Potency,SKOV3,0.316 µM (active)
Fc1cc(F)c2c(c1)C1C=CCC1C(c1cccnc1)N2 (stereo not drawn),Potency,[3],4.61 µM (active)
same,Potency,[4],inactive
same,Potency,[5],23.9 µM (active)
same,Potency,[6],5.35 µM (active)
same,Potency,[1],16.3 µM (active)
same,activity,[9],-0.484%
same,"activity change, negative = inhibition",[10],0.0443%
same,activity,[11],-6.05%
same,activity,[12],-0.468%
same,Potency,[2],inactive
same,Potency,HeLa,10 µM (active)
same,Potency,SKOV3,11.2 µM (active)
